Potency and affinity values are given separately. Active and inactive are the calls of the source. Where a call stands in place of a potency, no number is given. Cut-off not given; nearly all actives show IC50 up to about 0.91 µM.

From PubChem BioAssay come the findings set out here.

For this test, the target named is Calcium-dependent protein kinase 4 (Plasmodium falciparum (isolate 3D7)) (UniProt Q8IBS5). Kind of test: PfCDPK4 kinase inhibitors, biochemical, TCAMS library (AID 1159588). The settings on record: recombinant PfCDPK4, Kinase-Glo ATP depletion luminescence. On the technique in general: In Kinase-Glo more light means more ATP remaining.
Chain of Calcium-dependent protein kinase 4 (Plasmodium falciparum (isolate 3D7)) (Q8IBS5 whole entry, looked up): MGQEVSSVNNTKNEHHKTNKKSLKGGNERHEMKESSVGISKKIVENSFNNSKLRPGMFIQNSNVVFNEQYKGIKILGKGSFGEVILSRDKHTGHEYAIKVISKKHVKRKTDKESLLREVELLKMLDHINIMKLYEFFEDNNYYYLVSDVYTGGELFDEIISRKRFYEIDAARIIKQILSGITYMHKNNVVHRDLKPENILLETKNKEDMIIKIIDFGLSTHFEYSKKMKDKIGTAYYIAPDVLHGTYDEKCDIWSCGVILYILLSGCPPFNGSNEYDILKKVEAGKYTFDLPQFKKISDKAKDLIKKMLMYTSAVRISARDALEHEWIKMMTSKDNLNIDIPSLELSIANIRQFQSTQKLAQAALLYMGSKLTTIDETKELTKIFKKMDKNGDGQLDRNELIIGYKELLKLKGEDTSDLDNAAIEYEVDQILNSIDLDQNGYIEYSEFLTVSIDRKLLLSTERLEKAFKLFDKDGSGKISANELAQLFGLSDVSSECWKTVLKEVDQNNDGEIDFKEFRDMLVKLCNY
With `OC(CNc1ccnc(Nc2cccc(Cl)c2)n1)c1cccc(C(F)(F)F)c1` (stereo not given), the result was inactive.

`CC1CN(Cc2cccc(-c3ccc(-c4nc5ccc(F)cc5[nH]4)cc3)c2)CC(C)O1` (stereo not given): the outcome was inactive.

Turning to `COc1cc(F)c2ncc(Cl)c([C@H](O)CN3CCC(NCc4cc5c(cn4)OCCO5)CC3)c2c1`, the result was inactive.

Take `COc1ccc2nc(C)cc(NN=Cc3ccccc3Cl)c2c1`: the outcome was inactive.

With `Cn1nccc1C(=O)NCCNCc1ccc(-c2ccc(-c3nc4ccc(C(F)(F)F)cc4[nH]3)cc2)cc1`, the outcome was inactive.

Consider `COc1ccccc1C1CCN(C2CCC(NC(=O)/C=C/c3cc(F)cc(F)c3)CC2)CC1` (stereo not given), for which the result was inactive.

Consider `CN(C)CCCOc1ccc(CCCCc2ccc(Cl)cc2C(=O)c2ccccc2)cc1`, for which the outcome was inactive.

Turning to `O=C(C=Cc1ccc(C(=O)Nc2ccc(C3=NCCN3)cc2)cc1)Nc1ccc(C2=NCCN2)cc1`, the result was inactive.

`Cc1ccc2nc(C)cc(NC(=O)Nc3ccc(N(C)C)cc3)c2c1`: the outcome was inactive.

As for `CC(C)c1ccc(CN2CCCCC(NC(=O)c3cc(-c4ccccc4Cl)cs3)C2)cc1` (stereo not given), the result was inactive.

As to `CCNc1cc(C(=O)N[C@@H](Cc2ccccc2)[C@H](O)CNCCc2ccccc2)cc(N2CCCC2=O)c1`, the result was inactive.

On to `COc1cc(C(F)(F)F)c2cc(CNCCCNc3nc4ccccc4[nH]3)[nH]c2c1`, for which the outcome was inactive.

For `FC(F)(F)c1cccc(CNCCCCCNCc2ccc(Cl)cc2)c1`, the outcome was inactive.

Turning to `CC(=O)Nc1ccc(CN2Cc3ccc(NC(=O)Nc4ccc(Oc5ccccc5)cc4)cc3C2)s1`, the outcome was inactive.

`COCc1cccc(-c2cc(-c3ccc(S(C)(=O)=O)cc3)cnc2N)c1`: the result was inactive.

For the molecule `CCCCCCCCNc1c2ccc(Cl)cc2nc2ccc(OC)cc12`, the outcome was inactive.

Regarding `Oc1ccc(Cl)cc1CN1CCCC(COC(c2ccc(F)cc2)c2ccc(F)cc2)C1` (stereo not given), the result was inactive.

As to `CN1CCN(Cc2ccc(-c3cc4nccc(Nc5ccc(Oc6ccccc6)cc5)c4cc3Cl)o2)CC1`, the result was inactive.

`O=C(NCC1CCN(Cc2ccc(F)cc2)C1)c1cc(-c2cccc(C(F)(F)F)c2)cs1` (stereo not given): the result was inactive.

On to `Cn1ccnc1S(=O)(=O)CCNCc1ccc(-c2ccc3ncnc(Nc4ccc(OCc5cccc(F)c5)c(Cl)c4)c3c2)o1`, for which the outcome was inactive.

For the molecule `CCC(CC(NCCCCNC(=O)c1ccc(NC(=O)c2ccc(Cl)cc2)cc1)c1ccccc1)c1ccccc1OC` (stereo not given), the outcome was inactive.

On to `N#CC(c1ccc(Br)cc1)c1ccc2c(C(F)(F)F)cc(C(F)(F)F)nc2n1` (stereo not given), for which the outcome was inactive.

Turning to `O=C(CCCCCNC(=O)c1ccc(O)c(-c2ccc(Cl)c(Cl)c2)c1)NCCN1CCCCC1`, the outcome was inactive.

Turning to `COc1ccc(NC(=O)N2CCN(CCCCCNC(=O)/C=C/c3ccc(C(F)(F)F)cc3)CC2)cc1Cl`, the result was inactive.

With `O=C(Nc1ccc(Cn2ncc(N3CCCNCC3)c(Cl)c2=O)cc1)Nc1ccc(-c2ccccc2)cc1`, the outcome was inactive.

Turning to `O=C(NCCc1ccc(Cl)c(Cl)c1)c1ccc(CNC(=O)c2ccc(O)c(-c3ccc(Cl)c(Cl)c3)c2)cc1`, the outcome was inactive.

For `CC(=O)N1N=C(c2ccc(Cl)cc2)Sc2c1nc(C1CCCCC1)n2C(C)=O`, the result was inactive.

On to `CN1CCCN(Cc2ccc(-c3cccc(NC(=O)c4ccc(F)cc4)c3)cc2)CC1`, for which the result was inactive.

Take `NC(=O)COc1cccc2c1CCN(CCN1CCC(NC(=O)c3ccc(-c4ccc(Cl)cc4)cc3)CC1)C2`: the outcome was inactive.

Take `C=C[C@H]1CN(CCCCCCC)CC[C@H]1CCN(C)c1ccnc2ccc(OC)cc12`: the outcome was inactive.

Consider `CC(C)(C)CN1C(=O)C(c2ccccc2)(c2ccccc2)N=C1N`, for which the outcome was inactive.

Take `CN(C)CCOc1cc(NC(=O)Nc2ccc(-c3ccncc3)c(C(F)(F)F)c2)ccc1Cl`: the outcome was inactive.

Turning to `Cc1cc(NCCC(=O)NCCc2ccccc2)nc(NCCc2ccc(F)cc2)n1`, the outcome was inactive.

For `C[C@H](Cc1ccc(C[C@@H](C)NCC(O)c2cc(Cl)c(N)c(Cl)c2)cc1)NCC(O)c1cc(Cl)c(N)c(Cl)c1` (stereo not given in full), the outcome was inactive.

As for `FC(F)(F)c1ccc2nccc(NN=Cc3ccc(Cl)cc3)c2c1`, the result was inactive.

With `Cc1cc(N[C@@H](Cc2ccccc2)C(=O)NC2CCCC2)nc(NCCc2cccs2)n1`, the result was inactive.

`N#Cc1cccc(NC(=O)Nc2ccc(CC(=O)N3CCc4cc(Cl)c(N5CCN(C/C=C/c6ccccc6)CC5)cc43)cc2)c1`: the outcome was inactive.

Regarding `O=C(Nc1ccc(CN2CCN(S(=O)(=O)c3ccc(Cl)s3)CC2)cc1)c1cccs1`, the outcome was inactive.

Turning to `CC(CCCCC(=O)Nc1ccc(C(F)(F)F)cc1)NCC(O)c1cccc(Cl)c1` (stereo not given), the result was inactive.

As for `COc1ccc(NC(=O)c2cc(-c3ccc(NC(C)=O)cc3)cnc2N)cc1`, the outcome was inactive.
